Experimental data reported in PMC7862700, “An all-to-all approach to the identification of sequence-specific readers for epigenetic DNA modifications on cytosine”.

Key:
Assay in all cases: DAPPL (digital affinity profiling via proximity ligation, sequencing); 10 mM Tris-HCl pH 7.5, 50 mM NaCl, 1 mM DTT, 4% glycerol, room temperature, 30 min; GST-TFs on glutathione beads, 16-mer random dsDNA library, 0.1% formaldehyde crosslink after washing; high values mean tight binding
[1] = molecular target: T1, FLI1 (Homo sapiens, UniProt Q01543 1-452); details: protein: recombinant; tags: N-terminal GST; dsDNA, one strand shown
T1 sequence: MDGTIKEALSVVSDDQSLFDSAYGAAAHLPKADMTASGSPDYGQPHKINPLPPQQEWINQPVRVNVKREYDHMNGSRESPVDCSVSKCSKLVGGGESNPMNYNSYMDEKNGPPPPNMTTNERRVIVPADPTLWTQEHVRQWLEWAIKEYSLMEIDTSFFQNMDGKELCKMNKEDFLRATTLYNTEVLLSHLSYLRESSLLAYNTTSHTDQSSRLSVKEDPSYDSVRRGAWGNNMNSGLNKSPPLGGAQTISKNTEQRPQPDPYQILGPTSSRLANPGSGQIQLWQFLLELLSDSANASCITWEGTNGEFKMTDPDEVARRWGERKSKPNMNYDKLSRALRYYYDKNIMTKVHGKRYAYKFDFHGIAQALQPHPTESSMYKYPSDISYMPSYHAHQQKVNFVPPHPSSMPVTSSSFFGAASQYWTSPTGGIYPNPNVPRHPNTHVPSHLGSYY
Outline: (§1)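 After expression in yeast as GST fusions, human transcription factors were bound to glutathione beads, DNA-barcoded and mixed with a tag-only sample. The pools were incubated with 200 nmole of a 16-mer random double-stranded DNA library in Tris/NaCl/DTT/glycerol buffer (30 min, room temperature), washed and crosslinked with 0.1% formaldehyde. Proximity ligation with BsaI/T4 ligase ran for 1 h at 37 °C, before PCR amplification and sequencing on an Illumina NextSeq500. Binding signal is a hexamer's read frequency for a factor divided by its frequency for the tag-only sample.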

[2] = molecular target: T2, ELK1 (Homo sapiens, UniProt P19419 1-428); details: protein: recombinant; tags: N-terminal GST; dsDNA, one strand shown
T2 sequence: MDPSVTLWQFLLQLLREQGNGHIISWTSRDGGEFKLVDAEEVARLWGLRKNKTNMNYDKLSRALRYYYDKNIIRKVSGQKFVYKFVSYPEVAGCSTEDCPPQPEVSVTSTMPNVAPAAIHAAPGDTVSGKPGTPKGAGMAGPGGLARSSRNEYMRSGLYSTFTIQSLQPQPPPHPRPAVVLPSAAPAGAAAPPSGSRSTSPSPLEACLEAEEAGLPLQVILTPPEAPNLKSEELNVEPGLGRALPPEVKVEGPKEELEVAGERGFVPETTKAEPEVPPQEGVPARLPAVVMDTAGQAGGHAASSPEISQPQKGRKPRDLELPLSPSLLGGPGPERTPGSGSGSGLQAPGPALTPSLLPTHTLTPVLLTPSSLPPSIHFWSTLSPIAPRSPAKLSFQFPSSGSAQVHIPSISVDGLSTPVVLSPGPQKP
Outline: as §1

[3] = molecular target: ELF1 (Homo sapiens, UniProt P32519 1-619); details: protein: recombinant; tags: N-terminal GST; dsDNA, one strand shown
Chain of ELF1 (P32519 whole entry): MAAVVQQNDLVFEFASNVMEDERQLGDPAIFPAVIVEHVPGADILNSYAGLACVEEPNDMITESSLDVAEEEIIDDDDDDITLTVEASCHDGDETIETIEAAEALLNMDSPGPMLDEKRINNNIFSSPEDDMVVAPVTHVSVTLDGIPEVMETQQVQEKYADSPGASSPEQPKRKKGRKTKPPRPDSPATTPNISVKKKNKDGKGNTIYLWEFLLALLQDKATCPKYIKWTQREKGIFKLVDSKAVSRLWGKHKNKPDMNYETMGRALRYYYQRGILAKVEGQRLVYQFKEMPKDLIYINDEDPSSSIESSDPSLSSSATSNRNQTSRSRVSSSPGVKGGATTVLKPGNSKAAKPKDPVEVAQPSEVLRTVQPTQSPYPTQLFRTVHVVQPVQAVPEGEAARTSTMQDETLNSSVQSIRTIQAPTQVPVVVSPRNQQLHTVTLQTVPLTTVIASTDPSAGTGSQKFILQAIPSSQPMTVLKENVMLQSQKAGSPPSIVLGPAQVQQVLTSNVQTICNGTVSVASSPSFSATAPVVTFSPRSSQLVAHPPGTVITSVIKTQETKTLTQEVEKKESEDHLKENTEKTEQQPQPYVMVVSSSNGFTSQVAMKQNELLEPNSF
Outline: as §1

[4] = molecular target: T3, EHF (Homo sapiens, UniProt Q9NZC4 1-300); details: protein: recombinant; tags: N-terminal GST; dsDNA, one strand shown
T3 sequence: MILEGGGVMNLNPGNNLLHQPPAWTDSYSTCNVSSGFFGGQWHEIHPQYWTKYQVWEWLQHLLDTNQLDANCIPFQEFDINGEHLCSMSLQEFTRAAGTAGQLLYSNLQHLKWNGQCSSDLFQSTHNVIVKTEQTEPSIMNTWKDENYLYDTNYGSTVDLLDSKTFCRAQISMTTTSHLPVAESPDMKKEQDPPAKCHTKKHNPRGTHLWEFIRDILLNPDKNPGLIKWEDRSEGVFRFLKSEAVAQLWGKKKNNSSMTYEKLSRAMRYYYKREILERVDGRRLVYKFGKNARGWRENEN
Outline: as §1

[5] = molecular target: SPIB (Homo sapiens, UniProt Q01892 1-262); details: protein: recombinant; tags: N-terminal GST; dsDNA, one strand shown
Chain of SPIB (Q01892 whole entry): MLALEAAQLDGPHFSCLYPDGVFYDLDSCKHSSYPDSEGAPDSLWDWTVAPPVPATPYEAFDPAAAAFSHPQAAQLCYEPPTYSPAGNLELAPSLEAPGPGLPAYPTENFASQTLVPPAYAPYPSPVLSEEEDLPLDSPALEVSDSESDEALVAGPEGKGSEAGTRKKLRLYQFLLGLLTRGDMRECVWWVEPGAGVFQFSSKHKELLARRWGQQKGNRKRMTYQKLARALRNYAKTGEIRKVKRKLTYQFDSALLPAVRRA
Outline: as §1

[6] = molecular target: T4, ELK3 (Homo sapiens, UniProt P41970 1-407); details: protein: recombinant; tags: N-terminal GST; dsDNA, one strand shown
T4 sequence: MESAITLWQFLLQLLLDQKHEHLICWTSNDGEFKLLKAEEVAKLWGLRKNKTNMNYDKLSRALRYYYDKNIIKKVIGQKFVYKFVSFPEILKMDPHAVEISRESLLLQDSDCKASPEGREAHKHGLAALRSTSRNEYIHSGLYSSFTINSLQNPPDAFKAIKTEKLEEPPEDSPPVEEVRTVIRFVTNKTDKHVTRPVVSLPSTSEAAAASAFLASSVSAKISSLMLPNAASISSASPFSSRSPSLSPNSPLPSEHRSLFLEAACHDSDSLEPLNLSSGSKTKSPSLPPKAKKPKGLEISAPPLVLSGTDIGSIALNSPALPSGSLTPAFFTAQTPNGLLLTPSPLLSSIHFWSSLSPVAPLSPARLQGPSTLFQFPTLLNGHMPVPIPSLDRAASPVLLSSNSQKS
Outline: as §1

[7] = molecular target: ETV5 (Homo sapiens, UniProt P41161 1-510); details: protein: recombinant; tags: N-terminal GST; dsDNA, one strand shown
Chain of ETV5 (P41161 whole entry): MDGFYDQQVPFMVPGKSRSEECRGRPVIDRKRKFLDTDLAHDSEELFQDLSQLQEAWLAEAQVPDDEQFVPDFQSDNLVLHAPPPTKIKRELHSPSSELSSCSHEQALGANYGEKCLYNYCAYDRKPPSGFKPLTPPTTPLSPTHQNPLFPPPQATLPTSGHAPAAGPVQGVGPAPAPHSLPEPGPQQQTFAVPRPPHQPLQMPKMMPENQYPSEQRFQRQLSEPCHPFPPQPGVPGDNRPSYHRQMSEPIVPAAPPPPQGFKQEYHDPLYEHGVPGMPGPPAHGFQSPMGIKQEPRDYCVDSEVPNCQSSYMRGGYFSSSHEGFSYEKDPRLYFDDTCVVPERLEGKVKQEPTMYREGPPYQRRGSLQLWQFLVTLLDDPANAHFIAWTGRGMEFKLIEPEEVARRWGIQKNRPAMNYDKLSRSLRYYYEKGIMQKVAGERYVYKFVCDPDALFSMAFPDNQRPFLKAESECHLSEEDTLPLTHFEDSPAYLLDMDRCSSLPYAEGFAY
Outline: as §1

[8] = molecular target: HSF1 (Homo sapiens, UniProt Q00613 1-529); details: protein: recombinant; tags: N-terminal GST; chain copies: 3; dsDNA, one strand shown
Chain of HSF1 (Q00613 whole entry): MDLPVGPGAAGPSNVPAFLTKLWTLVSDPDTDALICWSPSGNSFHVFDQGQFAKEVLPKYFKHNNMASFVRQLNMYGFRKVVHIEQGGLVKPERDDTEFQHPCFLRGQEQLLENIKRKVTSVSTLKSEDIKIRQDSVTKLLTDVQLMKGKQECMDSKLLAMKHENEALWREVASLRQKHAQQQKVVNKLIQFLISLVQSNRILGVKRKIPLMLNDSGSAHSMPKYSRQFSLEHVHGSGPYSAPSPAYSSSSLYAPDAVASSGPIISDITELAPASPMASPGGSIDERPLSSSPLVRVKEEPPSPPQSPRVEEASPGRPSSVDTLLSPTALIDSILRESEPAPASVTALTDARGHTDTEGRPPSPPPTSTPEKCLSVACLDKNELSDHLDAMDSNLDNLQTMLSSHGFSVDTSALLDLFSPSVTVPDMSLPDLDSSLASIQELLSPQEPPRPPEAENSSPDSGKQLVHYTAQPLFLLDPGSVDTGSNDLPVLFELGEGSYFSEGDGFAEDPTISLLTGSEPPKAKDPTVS
Outline: as §1

[9] = molecular target: T5, SPIC (Homo sapiens, UniProt Q8N5J4 1-248); details: protein: recombinant; tags: N-terminal GST; dsDNA, one strand shown
T5 sequence: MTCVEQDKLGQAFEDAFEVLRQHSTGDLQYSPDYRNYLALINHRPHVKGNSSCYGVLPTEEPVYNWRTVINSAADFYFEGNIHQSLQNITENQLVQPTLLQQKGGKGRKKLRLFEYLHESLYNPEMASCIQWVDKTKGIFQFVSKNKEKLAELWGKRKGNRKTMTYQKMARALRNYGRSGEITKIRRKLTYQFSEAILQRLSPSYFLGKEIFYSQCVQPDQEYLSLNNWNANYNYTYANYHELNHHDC
Outline: as §1

[10] = molecular target: ELF4 (Homo sapiens, UniProt Q99607 1-663); details: protein: recombinant; tags: N-terminal GST; dsDNA, one strand shown
Chain of ELF4 (Q99607 whole entry): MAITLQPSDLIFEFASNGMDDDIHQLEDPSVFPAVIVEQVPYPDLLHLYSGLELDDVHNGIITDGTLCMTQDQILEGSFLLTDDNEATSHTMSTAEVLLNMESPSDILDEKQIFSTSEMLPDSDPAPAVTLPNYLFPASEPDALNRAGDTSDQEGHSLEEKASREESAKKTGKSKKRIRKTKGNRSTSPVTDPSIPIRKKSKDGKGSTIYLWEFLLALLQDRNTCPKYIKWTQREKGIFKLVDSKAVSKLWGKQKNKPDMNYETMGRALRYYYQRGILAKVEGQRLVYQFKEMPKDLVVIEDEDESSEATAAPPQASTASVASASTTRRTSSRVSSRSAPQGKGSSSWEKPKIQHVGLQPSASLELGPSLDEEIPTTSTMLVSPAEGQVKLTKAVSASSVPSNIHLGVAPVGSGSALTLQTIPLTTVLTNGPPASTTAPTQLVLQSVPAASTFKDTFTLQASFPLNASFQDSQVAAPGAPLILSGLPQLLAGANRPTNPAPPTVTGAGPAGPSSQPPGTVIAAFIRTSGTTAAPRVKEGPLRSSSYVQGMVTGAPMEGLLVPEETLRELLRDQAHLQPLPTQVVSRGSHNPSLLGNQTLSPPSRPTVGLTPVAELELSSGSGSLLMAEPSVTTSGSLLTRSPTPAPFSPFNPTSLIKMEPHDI
Outline: as §1

[11] = molecular target: T6, ELK4 (Homo sapiens, UniProt P28324-2 1-405); details: protein: recombinant; tags: N-terminal GST; dsDNA, one strand shown
T6 sequence: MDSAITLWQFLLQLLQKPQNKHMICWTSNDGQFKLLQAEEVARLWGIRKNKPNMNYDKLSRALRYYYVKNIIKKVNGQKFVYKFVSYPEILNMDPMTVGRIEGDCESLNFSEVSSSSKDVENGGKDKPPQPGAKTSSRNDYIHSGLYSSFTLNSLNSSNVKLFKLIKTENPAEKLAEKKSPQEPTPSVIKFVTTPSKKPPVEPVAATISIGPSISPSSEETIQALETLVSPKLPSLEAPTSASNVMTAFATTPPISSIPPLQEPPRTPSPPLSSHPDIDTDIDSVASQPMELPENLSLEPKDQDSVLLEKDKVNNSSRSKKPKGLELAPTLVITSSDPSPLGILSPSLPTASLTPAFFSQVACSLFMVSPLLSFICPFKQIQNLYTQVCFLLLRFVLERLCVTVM
Outline: as §1

[12] = molecular target: T7, ELF3 (Homo sapiens, UniProt P78545 1-371); details: protein: recombinant; tags: N-terminal GST; dsDNA, one strand shown
T7 sequence: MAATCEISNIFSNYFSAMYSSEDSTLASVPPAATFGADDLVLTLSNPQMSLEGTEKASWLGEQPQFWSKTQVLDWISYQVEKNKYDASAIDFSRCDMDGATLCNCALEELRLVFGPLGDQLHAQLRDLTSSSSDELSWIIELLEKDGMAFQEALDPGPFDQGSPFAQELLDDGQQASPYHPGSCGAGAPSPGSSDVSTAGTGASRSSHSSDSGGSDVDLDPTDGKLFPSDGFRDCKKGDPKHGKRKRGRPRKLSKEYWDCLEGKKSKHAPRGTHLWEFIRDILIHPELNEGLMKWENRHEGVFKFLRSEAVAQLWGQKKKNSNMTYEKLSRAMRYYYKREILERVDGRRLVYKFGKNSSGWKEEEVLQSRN
Outline: as §1

[13] = molecular target: CRX (Homo sapiens, UniProt O43186 1-299); details: protein: recombinant; tags: N-terminal GST; dsDNA, one strand shown
Chain of CRX (O43186 whole entry): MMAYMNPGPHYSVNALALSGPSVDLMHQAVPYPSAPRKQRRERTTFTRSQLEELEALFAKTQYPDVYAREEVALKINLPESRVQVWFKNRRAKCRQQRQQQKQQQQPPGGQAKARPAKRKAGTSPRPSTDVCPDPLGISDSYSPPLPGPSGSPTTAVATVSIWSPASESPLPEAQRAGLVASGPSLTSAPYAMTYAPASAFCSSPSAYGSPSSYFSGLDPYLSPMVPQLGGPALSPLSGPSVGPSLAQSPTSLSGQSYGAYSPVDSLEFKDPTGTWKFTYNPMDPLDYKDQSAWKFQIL
Outline: as §1

[14] = molecular target: ETV1 (Homo sapiens, UniProt P50549 1-477); details: protein: recombinant; tags: N-terminal GST; dsDNA, one strand shown
Chain of ETV1 (P50549 whole entry): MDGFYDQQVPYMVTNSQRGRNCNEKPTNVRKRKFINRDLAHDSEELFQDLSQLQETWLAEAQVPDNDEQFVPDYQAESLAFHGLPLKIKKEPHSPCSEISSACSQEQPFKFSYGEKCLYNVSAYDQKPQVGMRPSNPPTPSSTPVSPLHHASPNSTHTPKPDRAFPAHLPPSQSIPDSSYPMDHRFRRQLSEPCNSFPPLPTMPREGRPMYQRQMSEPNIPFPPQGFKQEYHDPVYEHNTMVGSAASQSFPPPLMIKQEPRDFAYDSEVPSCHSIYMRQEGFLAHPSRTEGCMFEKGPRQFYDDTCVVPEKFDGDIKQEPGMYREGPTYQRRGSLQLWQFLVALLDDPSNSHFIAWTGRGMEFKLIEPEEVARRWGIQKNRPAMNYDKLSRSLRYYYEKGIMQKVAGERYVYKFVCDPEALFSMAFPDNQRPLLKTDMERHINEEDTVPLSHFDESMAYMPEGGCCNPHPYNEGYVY
Outline: as §1

Sequence: ATCAGC
- binding signal [1]: 1.03 fold enrichment (6-mer frequency, TF over GST control)
- binding signal [2]: 1.08 fold enrichment (6-mer frequency, TF over GST control)
- binding signal [3]: 1.01 fold enrichment (6-mer frequency, TF over GST control)
- binding signal [4]: 1.02 fold enrichment (6-mer frequency, TF over GST control)
- binding signal [5]: 1.02 fold enrichment (6-mer frequency, TF over GST control)
- binding signal [6]: 1.03 fold enrichment (6-mer frequency, TF over GST control)
- binding signal [7]: 1.01 fold enrichment (6-mer frequency, TF over GST control)
- binding signal [8]: 1.01 fold enrichment (6-mer frequency, TF over GST control)
- binding signal [9]: 1 fold enrichment (6-mer frequency, TF over GST control)
- binding signal [10]: 1.02 fold enrichment (6-mer frequency, TF over GST control)
- binding signal [11]: 1.14 fold enrichment (6-mer frequency, TF over GST control)
- binding signal [12]: 1.13 fold enrichment (6-mer frequency, TF over GST control)
- binding signal [13]: 1.31 fold enrichment (6-mer frequency, TF over GST control)
- binding signal [14]: 1.01 fold enrichment (6-mer frequency, TF over GST control)
